This note sets out measurements from PubChem BioAssay (NCATS).

One may read the AC50 as the concentration giving half of the maximal activity seen.

A number with no mark means an inactive call. Results filed as inconclusive are left out. For some assays here: Measured potencies and affinities stand elsewhere. Activity calls are given as the source filed them. Unless noted, how the calls were made is not given here.

For test [1] the following is noted: Ebola virus entry assay, green fluorescence channel.
For test [2] the following is noted: Ebola virus entry assay, blue channel fluorescence.
For test [3] the following is noted: Ebola virus entry assay, ratio channel.
The conditions of test [4]: Ebola virus entry assay, reporter ratio channel; Channel type: primary.
The conditions of test [5]: Ebola virus entry assay, blue channel (ratio component).
The nature of test [6]: qHTS assay for measurement of the activity of small molecule inhibitors on Zika virus induced Caspase-3 activity in human iPSC derived neural progenitor cells (hNPCs) (AID 1224857; active means well fitted inhibition curve with a large enough effect; further: % of control where 0% means no effect; nearly all actives have a fitted effect of over 65% in size). As to conditions: hNPCs ZIKV-induced caspase-3/7, Caspase-Glo luminescence, 6 h; series mostly up to 45.7 µM. A digest of the protocol: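 Quantitative HTS format: human iPSC neural progenitors, 1 h compound pretreatment, ZIKV 2 FFU/cell for 6 h at 37 C. Percent inhibition derived from luminescent caspase-3/7 signal between uninfected and infected controls.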

Test [7] is described as follows: qHTS assay for measurement of the activity of small molecule inhibitors on Zika virus induced Caspase-3 activity in human astrocytoma cells (AID 1224859; active means well fitted inhibition curve with a large enough effect;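 further: plate controls were ZIKV-infected untreated cells for no effect and uninfected cells for full effect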). As to conditions: SNB-19 ZIKV-induced caspase-3/7, luminescence, 6 h; series mostly up to 45.7 µM. In short, it runs like this: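 Readout is luminescence from Caspase-Glo 3/7 added after a 6 h ZIKV infection (2 FFU/cell) of compound-pretreated (1 h) SNB-19 cells; data expressed as % inhibition versus uninfected and infected wells.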
Wherever efficacy is given: 0% is about no effect.

On to `C[C@]12CC[C@H]3[C@@H](CCC4=CC(=O)CC[C@@]43C)[C@@H]1CC[C@@H]2C(=O)CO`, for which, in test [1], the efficacy was 61.9%. Besides, the compound was called inactive in test [2], in test [3], in test [4] and in test [5].

As to `CC/C(=C(/CC)c1ccc(O)cc1)c1ccc(O)cc1`, the efficacy in test [1] is 26.9%. Besides, the call in test [2], in test [3], in test [4] and in test [5] was inactive.

For the compound `Cc1ccc([N+](=O)[O-])[c]2c1[O][Hg]2`, the efficacy in test [1] was -177%. Moreover, the AC50 was 1.78 µM (active) in test [2], 0.708 µM (active) in test [3] and 0.708 µM (active) in test [4]. For the same compound, the Potency result in test [6] is “inactive”.

With `O=C(/C=C/c1ccccc1)NCCO`, the efficacy in test [1] was 100%. Besides, the outcome in test [2], in test [3] and in test [5] was inactive. The concentration at half-maximal activity (AC50) in test [4] is 39.8 µM (active).

In the case of `C#C[C@]1(O)C=C[C@H]2[C@@H]3CCC4=CC(=O)CC[C@@H]4[C@H]3CC[C@@]21CC`, the efficacy in test [1] was 51.7%. Further, the result in test [2], in test [3], in test [4], in test [5] and in test [7] was inactive. Moreover, in test [6], the Potency result was “inactive”.

`C[C@@H]1C[C@H]2[C@@H]3CCC4=CC(=O)C=C[C@]4(C)[C@@]3(F)[C@@H](O)C[C@]2(C)[C@@]1(O)C(=O)COC(=O)c1ccncc1`: the efficacy in test [1] was 33.7%. Moreover, the result in test [2], in test [3] and in test [5] was inactive. In addition, in test [4], the AC50 was 39.8 µM (active).

Regarding `CN(C(=O)CCCOc1ccc2[nH]c(=O)ccc2c1)C1CCCCC1`, the efficacy in test [1] is 72.6%. Also, the call in test [2], in test [3], in test [4] and in test [5] was inactive.

As for `O=C(Nc1ccc([N+](=O)[O-])cc1)Nc1ccc([N+](=O)[O-])cc1`, the efficacy in test [1] was -37.1%. Further, the compound was classed as inactive in test [2], in test [3], in test [4] and in test [5].

Turning to `CCn1c(=O)c2c(nc(C=Cc3ccc(OC)c(OC)c3)n2C)n(CC)c1=O`, the efficacy in test [1] is 44.2%. The call in test [2], in test [3], in test [4] and in test [5] was inactive.

Turning to `CCN(CC)CC(=O)Nc1c(C)cccc1C(=O)OC`, the efficacy in test [1] is 26%. Further, the result in test [2], in test [3], in test [4] and in test [5] was inactive.

`CCCCCCCCCCCC[N+](C)(C)CCOc1ccccc1`: the efficacy in test [1] was -194%. The AC50 in test [2] was 39.8 µM (active); in test [3], 25.1 µM (active); in test [4], 25.1 µM (active). Further, the Potency result in test [6] was “inactive”. Besides, the call in test [7] was inactive.

Turning to `CC(=O)OCC(=O)[C@@]12N=C(C)O[C@@H]1C[C@H]1[C@@H]3CCC4=CC(=O)C=C[C@]4(C)[C@H]3[C@@H](O)C[C@@]12C`, the efficacy in test [1] is 27%. The compound was classed as inactive in test [2], in test [3], in test [4] and in test [5].

`COc1ccc(-c2nc3ccc(C4=NNC(=O)CC4C)cc3[nH]2)cc1` (stereo not given): the efficacy in test [1] is 23.5%. In addition, the result in test [2] and in test [5] was inactive. For the same compound, the concentration at half-maximal activity (AC50) in test [3] and in test [4] was 14.1 µM (active) each time.

For the compound `Nc1nc2ccccc2n1Cc1ccc(F)cc1`, the efficacy in test [1] was 54.1%. In addition, the compound was called inactive in test [2], in test [3] and in test [5]. In test [4], the half-maximal activity concentration (AC50) is 39.8 µM (active).

On to `CC(N)C(=O)OC(C)(C)Cc1ccc(Cl)cc1` (stereo not given), for which the efficacy in test [1] was 77%. Also, the AC50 in test [2] was 15.8 µM (active); in test [3] it was 14.1 µM (active); in test [4] it was 14.1 µM (active). For the same compound, the Potency result in test [6] was “inactive”.

With `CC#C[C@]1(O)CC[C@H]2[C@@H]3C[C@H](C)C4=CC(=O)CC[C@]4(C)[C@H]3CC[C@@]21C`, the efficacy in test [1] is 83.4%. Besides, the compound was classed as inactive in test [2], in test [3], in test [5] and in test [7]. Moreover, the concentration at half-maximal activity (AC50) in test [4] is 39.8 µM (active). The Potency entry in test [6] is “inactive”.

For the compound `Clc1ccc(C(OCCN2CCCCC2)c2ccccc2)cc1` (stereo not given), the efficacy in test [1] is 53.2%. The AC50 in test [2], in test [3] and in test [4] was 14.1 µM (active) throughout. Further, in test [6], the Potency result is “inactive”. The call in test [7] was inactive.

`COc1cc(CC(C)N)c(OC)cc1Br` (stereo not given): in test [1], the efficacy was 80.6%. Moreover, the results for the AC50 in test [2] and in test [4] were 31.6 µM (active) and 39.8 µM (active), respectively. The result in test [3] and in test [7] was inactive. Moreover, in test [6], the Potency entry is “inactive”.

Take `O=C(CS)Nc1ccccc1`: in test [1], the efficacy is 30.5%. In addition, the compound was called inactive in test [2], in test [3] and in test [5]. For the same compound, the AC50 in test [4] is 25.1 µM (active).

As for `CC1=C(CC(=O)O)c2cc(F)ccc2/C1=C\c1ccc(S(C)(=O)=O)cc1`, in test [1], the efficacy is 40.3%. The compound was called inactive in test [2], in test [3] and in test [5]. The half-maximal activity concentration (AC50) in test [4] was 39.8 µM (active).

Regarding `COP(=S)(OC)Oc1ccc(S(N)(=O)=O)cc1`, the efficacy in test [1] is -39.4%. Moreover, the result in test [2], in test [3], in test [4], in test [5] and in test [7] was inactive. The Potency result in test [6] is “inactive”.

With `CC(=O)N(CC(=O)N(C)C)c1ccccc1`, the efficacy in test [1] is 35.3%. For the same compound, the result in test [2], in test [3], in test [4] and in test [5] was inactive.

Regarding `Cc1nc2ccccc2c(=O)n1-c1ccccc1Cl`, in test [1], the efficacy is 30.7%. For the same compound, the call in test [2], in test [5] and in test [7] was inactive. The AC50 in test [3] and in test [4] was 20 µM (active) throughout.
